Assay results as given in PubChem BioAssay AID589 (National Center for Advancing Translational Sciences (NCATS), 2007).
The whole screen tested about 59,000 compounds, of which about 6,200 (11%) were called active. Another 9% or so got no clear call; they are omitted. Cut-off read from the data, not from the text of the source: active = max dye-equivalent concentration above about 10 nM; inconclusive = mostly about 1.1 nM to 9.6 nM; inactive = weaker than that. Shown is part of a subset that was picked to be rich in actives.

Test: qHTS Assay for Spectroscopic Profiling in 4-MU Spectral Region
Settings: compound autofluorescence, 340/450 nm, 4-MU equivalents; hits give high values
In short: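 Intrinsic fluorescence at 340/450 nm (ex/em) was read after 15 min at room temperature in pH 8.0, 100 mM Tris. Each compound concentration expressed as 4-MU-equivalent concentration from a six-point 4-MU standard series on each plate.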

Structure (SMILES)	max dye-equivalent concentration
CCOc1ccccc1N=C1NC(=O)CS1	inactive
CCOc1nc(OCC)nc(-n2cc(-c3ccccc3)nn2)n1	inactive
CC(Sc1sc(=S)sc1SC(C)C(=O)O)C(=O)O (stereo not drawn)	inactive
Fc1ccccc1OCCSc1nc2ccccc2o1	inactive
CCOCCCNC(=O)c1c[nH]c2cc(C)ccc2c1=O	inactive
C[C@H](NC(=O)OC(C)(C)C)c1nnc(SCC(=O)Nc2ccc(Br)cc2)o1	inactive
C=CCn1c(COc2ccccc2)nnc1SCC(=O)NCC(=O)OCC	inactive
C[N+]1(CCN=C=NC2CCCCC2)CCOCC1	inactive
CCCCCOC(=O)NCCOC(=O)Nc1ccc(C(=O)OCC)cc1	inactive
C=CCn1c(=O)c2ccccc2n2c(SCC(=O)N3CCCc4ccccc43)nnc12	inactive
Cc1ccc(S(=O)(=O)Cn2nnnc2CN2CCN(Cc3ccc4c(c3)OCO4)CC2)cc1	inactive
Cn1c(SCC(=O)Nc2cccc(NC(=O)c3cccs3)c2)nnc1-c1ccncc1	inactive
Cc1ccc(OCC(=O)Nc2ccc(-c3nc4ncccc4o3)cc2)cc1	25 nM (active)
O=C(CSc1nc(-c2ccco2)cc(C(F)(F)F)n1)NCc1cccs1	inactive
O=C(Nc1ccc2c(c1)OCCO2)c1ccncc1	inactive
c1ccc2c(Nc3ccncc3)nc(-c3ccc4c(c3)OCO4)nc2c1	19 nM (active)
O=C(c1ccccc1-c1ccccc1)N1CCOCC1	inactive
N#Cc1c(N)n(CCOC(=O)c2ccc(Cl)cc2)c2nc3ccccc3nc12	600 nM (active)
CSc1cccc(NC(=O)CSc2ccccc2)c1	inactive
CCCCOC(=O)NCN1C(=O)C2C3C=CC(C3)C2C1=O (stereo not drawn)	inactive
Cc1ccc(C(CC(=O)O)Nc2nc(N3CCCCC3)nc(N3CCCCC3)n2)cc1 (stereo not drawn)	inactive
N=c1c2c3c(sc2ncn1CCCN1CCOCC1)CCCCC3	inactive

Structure (SMILES)	max dye-equivalent concentration
Nc1nonc1-c1noc(-c2ccc(Br)o2)n1	inactive
Cc1nc2ccccc2c(=O)n1CCCn1ccnc1	inactive
COC(=O)c1ccccc1NC(=O)C1CCN(S(=O)(=O)c2cc(OC)ccc2OC)CC1	inactive
CCSc1nc(=S)n(CC)c(C)c1C(C)=O	inactive
Cc1cc(C)c2nc3c(c([C@H](O)[C@@H]4CCCCN4)c2c1)CC/C3=C/c1ccc(Cl)cc1	inactive
COc1ccc(OCc2ccc(-c3nc4ccccc4c(=O)n3N)o2)cc1	inactive
COc1cccc2cc(C(=O)N(C)C)c(=O)oc12	inactive
CCOc1ccccc1-n1c(SCC(=O)NCc2ccco2)nnc1-c1ccncc1	inactive
Cc1nnc(SCC(=O)NCc2cccs2)[nH]c1=O	inactive
CNC(=O)c1ccc2nc(NC(C)=O)sc2c1	inactive
O=C1c2ccccc2C(=O)N1CCCSc1ccccc1	inactive
CN(C(=O)c1ccno1)c1nnc(-c2cccnc2)s1	inactive
COc1cc2nc(N3CCN(C(=O)[C@@H]4CCCO4)CC3)nc(N)c2cc1OC	890 nM (active)
O=C(OCc1cc2ccccc2[nH]c1=O)c1cccnc1	inactive
C/C(O)=C\c1nc(=O)c2c(C)cc(C)nc2n1-c1ccccc1	43 nM (active)
CCC(=O)NC(=Nc1nc2ccccc2s1)NC(=O)CC	150 nM (active)
O=C(CC(Cc1ccccc1)C(=O)O)NCCc1ccc2c(c1)OCO2 (stereo not drawn)	inactive
COc1ccc(CCNS(=O)(=O)c2ccc(F)cc2)cc1OC	inactive
COC(=O)Cn1cc(C(=O)c2cccs2)c2ccccc21	inactive
CCCOC(=O)C1=C(C)NC2=C(C(=O)C(C(=O)OC)C(C)C2)C1c1ccc(N(C)C)cc1 (stereo not drawn)	23 nM (active)
FC(F)Oc1ccccc1C1CC(c2ccc(Br)s2)Nc2ncnn21 (stereo not drawn)	inactive
COc1ccc(CNC(=O)c2cc3c(=O)n4ccccc4nc3n(CC3CCCO3)c2=N)cc1 (stereo not drawn)	270 nM (active)

Structure (SMILES)	max dye-equivalent concentration
CCCCc1cc(=O)oc2cc(C)cc(OCc3nn[nH]n3)c12	59 nM (active)
O=C(CSc1nnc(-c2ccco2)n1Cc1ccccc1)NC(=O)NCc1ccco1	inactive
COC(=O)N1CCC2(CCCN(Cc3ccccc3OC)C2)CC1	inactive
COc1ccccc1N(CC(=O)N1CCCCC1)S(=O)(=O)c1ccccc1	inactive
COc1cc(C2C3C(=O)N(c4ccccc4)C(=O)C3ON2c2ccccc2)ccc1O (stereo not drawn)	inactive
COC(=O)Nc1nc2ccc(Sc3ccccc3)cc2[nH]1	14 nM (active)
Cc1nc2cnc(Nc3ccccc3)nc2n(C[C@H]2CCCO2)c1=O	inactive
CC1(C)CC(=O)c2sc(N)nc2C1	inactive
COc1cc(NS(=O)(=O)c2ccc(NC(C)=O)cc2)cc(OC)c1	inactive
CCOC(=O)c1sc2nc(CSCC(=O)OCc3ccc(C(=O)OC)o3)[nH]c(=O)c2c1C	inactive
COc1ccc(C2CC(c3ccc(C)cc3)Nc3nc(N)nn32)cc1 (stereo not drawn)	2500 nM (active)
CCC(=O)Nc1ccc(C(=O)CSc2nnc(CNc3ccc(Cl)cc3)o2)cc1OC	inactive
Cc1cccc(N(CC(O)CN(C)C)S(=O)(=O)c2ccccc2)c1 (stereo not drawn)	inactive
O=S(=O)(c1cccs1)N1CCc2ccccc2C1	inactive
COc1ncc2nc(-c3ccc(Cl)cc3)c(=O)n(C)c2n1	27 nM (active)
CCOC(=O)c1c(NC(=O)CCC(=O)NCc2ccco2)sc2c1CCCC2	inactive
CCOc1cc(C2C(C(=O)OC)=CN(C3CCCC3)C=C2C(=O)OC)cc(Br)c1O	200 nM (active)
CCc1nnc(NC(=O)CSc2nnc(Cc3ccccc3)n2-c2ccc(OC)cc2)s1	inactive
c1ccc2sc(SCCSc3nc4ccccc4s3)nc2c1	inactive
CC1Oc2ccccc2N(Cc2cccnc2)C1=O (stereo not drawn)	inactive
CCC[C@H]1C(=O)N2C(N(C)C)=Nc3ccc(C)cc3N2C1=O	inactive
Cc1nc2cnc(N3CCNCC3)nc2n(CCc2ccccc2)c1=O	49 nM (active)

Structure (SMILES)	max dye-equivalent concentration
COc1ccc(CN2C(=O)CN=C2Nc2ccc(C)cc2C)cc1	inactive
Cc1cc(Cl)c(S(=O)(=O)NCc2cccnc2)cc1OCC(N)=O	inactive
COC(=O)CCSc1nccn1Cc1ccccc1	inactive
COCCNC(=O)C(c1ccc(C)o1)N(Cc1cccs1)C(=O)c1snc(C(N)=O)c1N (stereo not drawn)	110 nM (active)
CCc1cc2c(=O)c(-c3ccon3)c(N)oc2cc1OC	inactive
CSc1nsc(SC)c1NC(=O)OC1CCCCC1	inactive
COc1ccc(CCNC(=O)C2CCN(c3nn4c(=O)cc(C)nc4s3)CC2)cc1OC	inactive
Nc1ccc(-c2nnc(-c3ccc(-c4ccccc4)cc3)o2)cc1	170 nM (active)
CCOC(=O)c1cnc(-n2nc(C)cc2C)nc1-n1nc(C)cc1C	inactive
Cc1cc(C)nc(-n2nc(C)cc2NC(=O)c2ccc(Br)o2)n1	inactive
Cc1ccc(C(=O)N(CN2CCCC2=O)c2ccc(F)cc2)cc1	inactive
COc1c(C)cccc1C(=O)Nc1cc(Cl)ccc1N1CCOCC1	inactive
CCCOP(=O)(c1ccc(N(C)C)cc1)C(O)c1cc(OC)c(OC)c(OC)c1 (stereo not drawn)	inactive
COc1cccc(Cn2c(=O)c(C)nc3cnc(Oc4ccccc4)nc32)c1	inactive
CC1(C)C(=O)C2(CCCCC2)C(=O)OC1c1cccs1 (stereo not drawn)	inactive
Cc1ccc(-n2c(N)c(C(=O)N3CCOCC3)sc2=S)c(C)c1	inactive
CCCCSc1nnc(-c2ccc(NC(=O)CC)cc2)n1C	inactive
CCCCN(C)C(=O)C1CCN(Cc2ccccn2)CC1	inactive
O=C(Nc1cccc(-c2nnc(-c3ccccc3)o2)c1)C1CCCO1 (stereo not drawn)	inactive
CN(C)c1ccnc2sc3c(=O)n(Cc4ccccc4)cnc3c12	28 nM (active)
O=C(NCCSc1ccccc1)c1ccco1	inactive
Cc1nc(CNS(=O)(=O)c2cccnc2)cs1	inactive
